Test results: PubChem BioAssay (NCATS)
Where a SMILES comes first, the peptide text is derived from it. The star is where a group is joined. AMC = Cc1cc(=O)oc2cc(N*)ccc12; Cbz = O=C(OCc1ccccc1)*

Key:
Assay in all cases: Confirmatory Screen for Target Class Profiling of Small Molecule Inhibitors of Methyltransferases (AID 1745852); on activity change, negative = inhibition: on the % scale 0 is the no-effect control and ±100 the full control effect
[1] = target: Catechol O-methyltransferase (Homo sapiens) (UniProt P21964); settings: MTase-Glo luminescence, SAH detection, recombinant enzyme; measured here: COMT max response; stronger effect = lower value
Sequence of Catechol O-methyltransferase (Homo sapiens) (P21964 whole entry, looked up): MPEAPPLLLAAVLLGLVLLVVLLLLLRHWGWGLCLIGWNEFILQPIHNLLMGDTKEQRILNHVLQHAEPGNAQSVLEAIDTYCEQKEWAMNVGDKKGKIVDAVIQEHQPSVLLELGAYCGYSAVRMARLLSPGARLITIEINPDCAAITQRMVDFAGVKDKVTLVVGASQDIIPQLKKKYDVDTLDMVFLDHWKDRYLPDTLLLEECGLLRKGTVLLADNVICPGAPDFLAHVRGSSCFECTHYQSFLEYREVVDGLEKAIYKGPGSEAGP

[2] = target: Guanidinoacetate N-methyltransferase (Homo sapiens) (UniProt Q14353); settings: MTase-Glo luminescence, SAH detection, recombinant enzyme; activity change, negative = inhibition: at 57.3 µM (top of the series) unless noted
[3] = target: Nicotinamide N-methyltransferase (Homo sapiens) (UniProt P40261); settings: MTase-Glo luminescence, SAH detection, recombinant enzyme; measured here: NNMT max response; stronger effect = lower value
Sequence of Nicotinamide N-methyltransferase (Homo sapiens) (P40261 whole entry, looked up): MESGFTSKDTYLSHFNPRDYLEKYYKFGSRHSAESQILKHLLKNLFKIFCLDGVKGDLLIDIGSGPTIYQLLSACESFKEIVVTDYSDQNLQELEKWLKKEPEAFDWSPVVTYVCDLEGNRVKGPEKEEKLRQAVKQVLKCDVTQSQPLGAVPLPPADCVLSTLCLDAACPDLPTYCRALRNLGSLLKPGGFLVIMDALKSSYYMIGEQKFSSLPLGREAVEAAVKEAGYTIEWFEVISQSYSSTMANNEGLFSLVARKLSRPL

[4] = target: Phenylethanolamine N-methyltransferase (Homo sapiens) (UniProt P11086); settings: MTase-Glo luminescence, SAH detection, recombinant enzyme; measured here: PNMT max response; stronger effect = lower value
Sequence of Phenylethanolamine N-methyltransferase (Homo sapiens) (P11086 whole entry, looked up): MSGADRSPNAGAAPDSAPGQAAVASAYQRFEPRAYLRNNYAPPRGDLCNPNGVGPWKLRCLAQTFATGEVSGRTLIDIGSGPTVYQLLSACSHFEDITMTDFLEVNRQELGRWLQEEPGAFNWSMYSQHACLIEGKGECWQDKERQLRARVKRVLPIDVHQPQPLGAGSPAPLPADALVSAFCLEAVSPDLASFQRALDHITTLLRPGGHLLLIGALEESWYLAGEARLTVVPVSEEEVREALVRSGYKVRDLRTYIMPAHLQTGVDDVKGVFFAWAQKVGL

CC(C)(O)C1CC=C(C(=O)OC[C@H]2O[C@@H](OC(=O)C3=CCC(C(C)(C)O)CC3)[C@H](O)[C@@H](O)[C@@H]2O)CC1 (stereo partly specified)
activity [1]: -62.1% | activity change, negative = inhibition [2]: -9.84% [at 29.8 µM] | activity [3]: -5.04% | activity [4]: -5.85%

CC(=O)c1c(C)cccc1O[C@@H]1O[C@H](CO)[C@@H](O)[C@H](O)[C@H]1O
activity [1]: -68.9% | activity change, negative = inhibition [2]: -2.96% | activity [3]: -4.15% | activity [4]: -3.91%

O=C(O)CC(CCc1ccccc1)OC1OC(CO)C(O)C(O)C1O (stereo unspecified)
activity [1]: -76.5% | activity change, negative = inhibition [2]: -3.69% | activity [3]: -1.93% | activity [4]: -2.51%

CC1=C2CC3C(CCC3(C)O)C(C)(O)CC2OC1=O (stereo unspecified)
activity [1]: -78.6% | activity change, negative = inhibition [2]: 0% | activity [3]: 0% | activity [4]: 0%

C=C1C(=O)O[C@@H]2CC(C)=C([C@@H](C)CCCOC(C)=O)[C@@H](O)[C@H]12
activity [1]: -78.5% | activity change, negative = inhibition [2]: 1.58% | activity [3]: -0.922% | activity [4]: -2.38%

C=CC(C)(O)CC/C=C(\C)COC1O[C@H](CO)[C@@H](O)[C@H](O)[C@H]1O (stereo partly specified)
activity [1]: -76.9% | activity change, negative = inhibition [2]: -6.43% | activity [3]: -3.25% | activity [4]: -3.19%

COC(=O)[C@H](Cc1cccc(C(=N)N)c1)[C@@H](C)NC(=O)c1ccc(-c2cc[n+]([O-])cc2)cc1
activity [1]: -6.84% | activity change, negative = inhibition [2]: 0% | activity [3]: 1.87% | activity [4]: -2.03%

CC(=O)OC/C(=C/C(=O)O)CC[C@@H]1C(CO)=CC[C@@H]2C(C)(C)CCC[C@@]12C
activity [1]: -82.3% | activity change, negative = inhibition [2]: -4.99% | activity [3]: -8.71% | activity [4]: -5.03%

Cc1cc(=O)oc2cc(NC(=O)[C@H](CCC(=O)O)NC(=O)[C@H](CC(C)C)NC(=O)[C@H](CC(C)C)NC(=O)OCc3ccccc3)ccc12 (Cbz-Leu-Leu-Glu-{AMC})
activity [1]: -1.08% | activity change, negative = inhibition [2]: 0% | activity [3]: -71.3% | activity [4]: -1.44%
